{"source": "PubChem BioAssay (EPA / NIEHS)", "note": "Activity calls are given as the source filed them. Rule for the calls: active = hit-call score of the fitted dose curve at least 0.9, where 1 is the maximum; inactive = score below 0.9."}
{"molecular_target": "Nuclear respiratory factor 1 (Homo sapiens) (UniProt Q16656)", "sequence (Q16656 whole entry, looked up)": "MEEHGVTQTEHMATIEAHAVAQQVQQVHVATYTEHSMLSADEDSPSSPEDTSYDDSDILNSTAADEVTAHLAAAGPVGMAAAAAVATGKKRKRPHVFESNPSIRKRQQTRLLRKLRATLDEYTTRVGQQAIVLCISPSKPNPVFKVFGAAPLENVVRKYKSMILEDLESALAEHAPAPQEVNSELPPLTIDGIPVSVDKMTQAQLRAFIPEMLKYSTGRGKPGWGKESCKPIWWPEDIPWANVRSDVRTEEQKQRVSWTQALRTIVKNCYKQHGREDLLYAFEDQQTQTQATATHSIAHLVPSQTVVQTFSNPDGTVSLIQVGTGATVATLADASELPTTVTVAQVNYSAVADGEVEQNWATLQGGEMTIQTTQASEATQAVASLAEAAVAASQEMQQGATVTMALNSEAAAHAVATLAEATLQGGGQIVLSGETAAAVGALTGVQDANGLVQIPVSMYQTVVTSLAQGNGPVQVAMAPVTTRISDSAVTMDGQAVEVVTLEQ", "experiment": "ATG_NRF1_CIS: Attagene CIS-FACTORIAL HepG2 Assay for human Nuclear Respiratory Factor 1 (NRF1) Orphan Gene (AID 2282987)", "details": "HepG2 NRF1 cis-element reporter, Attagene multiplex; actives raise or lower the signal", "protocol": "ATG_CIS is a cell-based, multiplexed-readout assay that uses HepG2, a human liver cell line, with measurements taken at 24 hours after chemical dosing in a 24-well plate.ATG_NRF1_CIS is one of 52 assay component(s) measured or calculated from the ATG_CIS assay. It is designed to make measurements of mRNA induction, a form of inducible reporter, as detected with fluorescence intensity signals by Reverse transcription polymerase chain reaction (RT-PCR) and Capillary electrophoresis technology.Data from the assay component ATG_NRF1_CIS was analyzed into 1 assay endpoint. This assay endpoint, ATG_NRF1_CIS, was analyzed with bidirectional fitting relative to DMSO as the negative control and baseline of activity. Using a type of inducible reporter, measures of mRNA for gain or loss-of-signal activity can be used to understand the reporter gene at the transcription factor-level as they relate to the gene NRF1. Furthermore, this assay endpoint can be referred to as a primary readout, because this assay has produced multiple assay endpoints where this one serves a reporter gene function. To generalize the intended target to other relatable targets, this assay endpoint is annotated to the dna binding intended target family, where the subfamily is nuclear respiratory factors.\nHuman liver HepG2 cells are transiently transfected with multiple reporter transcription units (MRTUs) in 6-well plates using FuGene 6 reagent (Roche; 3 ml FuGene/1 mg DNA). The MRTU constructs are regulated by a cis-regulating element (promoter). […] A major difference between the CIS and TRANS system is that in CIS activities of endogenous TFs are measured, whereas the TRANS assay evaluates changes in activities of exogenous, chimeric NR-Gal4 proteins. […] At the end of 24 hour incubation, total RNA was isolated using TriZol reagent (Invitrogen). The isolated RNA is then reverse-transcribed using oligo(dT) primer and Mo-MLV reverse transcriptase (Invitrogen) with DNAse I (Ambion) treatment for 30 min. The one-tenth of the produced cDNA was amplified by PCR using Taq DNA polymerase (Invitrogen) and two reporter sequence-specific primers. The PCR products were fluorescently labeled by primer extension with 6-arboxyfluorescein (6-FAM) 5'-labeled reporter sequence-specific primer (2 min at 95 C, 20 s at 68 C and 10 min at 72 C) and these products were digested with 5U of HpaI (New England Biolabs) for 2h at 37 C. The fragments were purified using Qiaquick PCR columns (Qiagen), analyzed on an ABI 3130xL genetic analyzer (Applied Biosystems) with peak positions identified by using a set of X-rhodamine (ROX)-labeled MapMarker1000 molecular weight standards (BioVentures). The raw capillary electrophoresis data was processed using Attagraph software (Attagene)."}
{"compound": "C=Cc1ccc(OC(C)=O)cc1", "outcome": "inactive"}
{"compound": "CCCCCOC(=O)CCCCC", "outcome": "inactive"}
{"compound": "CCCCC1CCC(=O)O1", "note": "(stereo not given)", "outcome": "inactive"}
{"compound": "CC(=O)/C=C/C1C(C)=CCCC1(C)C", "note": "(stereo not given)", "outcome": "inactive"}
{"compound": "CC(C)[N+](C)(CCOC(=O)C1c2ccccc2Oc2ccccc21)C(C)C", "outcome": "inactive"}
{"compound": "COc1ccc(C(=O)c2ccccc2)c(O)c1", "outcome": "inactive"}
{"compound": "C=C(C)C(=O)OCCCCCCCCCCCC", "outcome": "inactive"}
{"compound": "CC(CC(C)C)=NO", "outcome": "inactive"}
{"compound": "CCN1CCCC1=O", "outcome": "inactive"}
{"compound": "Cn1cccc1", "outcome": "inactive"}
{"compound": "CC(C)OC(=O)c1ccccc1", "outcome": "inactive"}
{"compound": "C1CCSC1", "outcome": "inactive"}
{"compound": "O=C(Oc1ccccc1)c1ccccc1O", "outcome": "inactive"}
{"compound": "O=C(OCc1ccccc1)c1ccc(O)cc1", "outcome": "inactive"}
{"compound": "COc1ccc(-c2coc3cc(O)cc(O)c3c2=O)cc1", "AC50": "25.9 µM (active)"}
{"compound": "Cc1ccc(S(=O)(=O)N=C=O)cc1", "outcome": "inactive"}
{"compound": "Nc1ncnc2nc[nH]c12", "outcome": "inactive"}
{"compound": "CC=C(C)C(C)=O", "outcome": "inactive"}
{"compound": "C=CC(C)(CCC=C(C)C)OC(=O)C=Cc1ccccc1", "note": "(stereo not given)", "outcome": "inactive"}
{"compound": "CCC(C)C(=O)OC", "note": "(stereo not given)", "outcome": "inactive"}
{"compound": "Clc1cccnc1", "outcome": "inactive"}
{"compound": "CCCCCCCCCCCCc1ccc(O)cc1", "outcome": "inactive"}
{"compound": "CCCCOCCOCCOC(C)=O", "outcome": "inactive"}
{"compound": "C=CC(=O)NCOCCCC", "outcome": "inactive"}
{"compound": "CCCC1CCCC(=O)O1", "note": "(stereo not given)", "outcome": "inactive"}
{"compound": "CC(C)(CO)COC(=O)C(C)(C)CO", "outcome": "inactive"}
{"compound": "CCC1(C)C(=O)N(Cl)C(=O)N1Cl", "note": "(stereo not given)", "outcome": "inactive"}
{"compound": "O=C(Nc1ccccc1)c1cc(Cl)ccc1O", "outcome": "inactive"}
{"compound": "CCC1COC(=O)O1", "note": "(stereo not given)", "outcome": "inactive"}
{"compound": "C1CNCCN1", "outcome": "inactive"}
{"compound": "O=C1CCCCCCCCCCC1", "outcome": "inactive"}
{"compound": "CCC(C)(O)CCCC(C)C", "note": "(stereo not given)", "outcome": "inactive"}
{"compound": "CCCCNS(=O)(=O)c1ccccc1", "outcome": "inactive"}
{"compound": "N#Cc1ccc(C2CCCc3cncn32)cc1", "note": "(stereo not given)", "outcome": "inactive"}
{"compound": "CCCCCCCC(=O)OCC", "outcome": "inactive"}
{"compound": "C=CC(=O)OCCCCCCCC(C)C", "outcome": "inactive"}
{"compound": "COC(C=C(C)CCC=C(C)C)OC", "outcome": "inactive"}
{"compound": "CC1OC(=O)C(C)OC1=O", "note": "(stereo not given)", "outcome": "inactive"}
{"compound": "CCCCCC(=O)OCC", "outcome": "inactive"}
{"compound": "C=C(C)OC(C)=O", "outcome": "inactive"}
